From the supplement of paper PMC4466140

Columns and labels:
Assay in all cases: SPOT peptide array binding signal intensity (averaged, normalized) (arbitrary units (background-subtracted, floor 0; scale differs between SH3 domains)); higher = stronger binding of the SH3 domain to the peptide
CaNbp2 = molecular target: CaNbp2
Method in brief: (§1)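 Peptides were synthetic 15-mers on cellulose membranes, with every cysteine replaced by serine. They were incubated overnight at 4°C with GST-SH3 domains from four yeast species at 10 μg/ml in TBS-based blocking buffer. Binding signal, the replicate-averaged normalized and background-subtracted spot intensity, is in arbitrary units that differ between domains.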

CaRvs167 = molecular target: CaRvs167
Method in brief: as §1

CaRvs167-3 = molecular target: CaRvs167-3
Method in brief: as §1

CaSho1 = molecular target: CaSho1
Method in brief: as §1

CaSla1-D1-D2 = molecular target: CaSla1-D1-D2
Method in brief: as §1

CaSla1-D3 = molecular target: CaSla1-D3
Method in brief: as §1

ScAbp1 = molecular target: ScAbp1
Method in brief: as §1

ScBbc1 = molecular target: ScBbc1
Method in brief: as §1

ScBem1-D1 = molecular target: ScBem1-D1
Method in brief: as §1

ScBzz1-D1 = molecular target: ScBzz1-D1
Method in brief: as §1

ScBzz1-D2 = molecular target: ScBzz1-D2
Method in brief: as §1

ScCyk3 = molecular target: ScCyk3
Method in brief: as §1

ScFus1 = molecular target: ScFus1
Method in brief: as §1

ScHof1 = molecular target: ScHof1
Method in brief: as §1

ScHse1 = molecular target: ScHse1
Method in brief: as §1

ScLsb1 = molecular target: ScLsb1
Method in brief: as §1

ScLsb2 = molecular target: ScLsb2
Method in brief: as §1

ScLsb3 = molecular target: ScLsb3
Method in brief: as §1

ScLsb4 = molecular target: ScLsb4
Method in brief: as §1

ScMyo3 = molecular target: ScMyo3
Method in brief: as §1

ScMyo5 = molecular target: ScMyo5
Method in brief: as §1

ScNbp2 = molecular target: ScNbp2
Method in brief: as §1

ScPex13 = molecular target: ScPex13
Method in brief: as §1

ScRvs167 = molecular target: ScRvs167
Method in brief: as §1

ScSho1 = molecular target: ScSho1
Method in brief: as §1

ScSla1-D1-D2 = molecular target: ScSla1-D1-D2
Method in brief: as §1

ScSla1-D3 = molecular target: ScSla1-D3
Method in brief: as §1

SpAbp1-D1 = molecular target: SpAbp1-D1
Method in brief: as §1

SpBbc1 = molecular target: SpBbc1
Method in brief: as §1

SpBzz1-D1 = molecular target: SpBzz1-D1
Method in brief: as §1

SpBzz1-D2 = molecular target: SpBzz1-D2
Method in brief: as §1

SpCyk3 = molecular target: SpCyk3
Method in brief: as §1

SpHof1 = molecular target: SpHof1
Method in brief: as §1

SpHof1-2 = molecular target: SpHof1-2
Method in brief: as §1

SpHof1-3 = molecular target: SpHof1-3
Method in brief: as §1

SpHse1 = molecular target: SpHse1
Method in brief: as §1

SpLsb1 = molecular target: SpLsb1
Method in brief: as §1

SpLsb4 = molecular target: SpLsb4
Method in brief: as §1

SpMyo1 = molecular target: SpMyo1
Method in brief: as §1

SpNbp2 = molecular target: SpNbp2
Method in brief: as §1

SpPex13 = molecular target: SpPex13
Method in brief: as §1

SpRvs167 = molecular target: SpRvs167
Method in brief: as §1

SpSla1-D1-D2 = molecular target: SpSla1-D1-D2
Method in brief: as §1

SpSla1-D3 = molecular target: SpSla1-D3
Method in brief: as §1

AgAbp1 = molecular target: AgAbp1
Method in brief: as §1

AgBbc1 = molecular target: AgBbc1
Method in brief: as §1

AgBem1-D1 = molecular target: AgBem1-D1
Method in brief: as §1

AgBzz1-D1 = molecular target: AgBzz1-D1
Method in brief: as §1

AgBzz1-D2 = molecular target: AgBzz1-D2
Method in brief: as §1

AgCyk3 = molecular target: AgCyk3
Method in brief: as §1

AgFus1 = molecular target: AgFus1
Method in brief: as §1

AgHof1 = molecular target: AgHof1
Method in brief: as §1

AgHse1 = molecular target: AgHse1
Method in brief: as §1

AgLsb1 = molecular target: AgLsb1
Method in brief: as §1

AgLsb4 = molecular target: AgLsb4
Method in brief: as §1

AgMyo5 = molecular target: AgMyo5
Method in brief: as §1

AgNbp2 = molecular target: AgNbp2
Method in brief: as §1

AgRvs167 = molecular target: AgRvs167
Method in brief: as §1

AgSho1 = molecular target: AgSho1
Method in brief: as §1

AgSla1-D1-D2 = molecular target: AgSla1-D1-D2
Method in brief: as §1

AgSla1-D3 = molecular target: AgSla1-D3
Method in brief: as §1

CaAbp1-D1 = molecular target: CaAbp1-D1
Method in brief: as §1

CaAbp1-D2 = molecular target: CaAbp1-D2
Method in brief: as §1

CaBbc1 = molecular target: CaBbc1
Method in brief: as §1

CaBem1-D1 = molecular target: CaBem1-D1
Method in brief: as §1

CaBzz1-D1 = molecular target: CaBzz1-D1
Method in brief: as §1

CaBzz1-D2 = molecular target: CaBzz1-D2
Method in brief: as §1

CaCyk3 = molecular target: CaCyk3
Method in brief: as §1

CaFus1 = molecular target: CaFus1
Method in brief: as §1

CaHof1 = molecular target: CaHof1
Method in brief: as §1

CaHse1 = molecular target: CaHse1
Method in brief: as §1

CaLsb1 = molecular target: CaLsb1
Method in brief: as §1

CaLsb4 = molecular target: CaLsb4
Method in brief: as §1

CaMyo5 = molecular target: CaMyo5
Method in brief: as §1

## KDKKTKPTPPPKPSH
CaNbp2
  SPOT peptide array binding signal intensity: 0.5
CaRvs167
  SPOT peptide array binding signal intensity: 1.5
CaRvs167-3
  SPOT peptide array binding signal intensity: 4.5
CaSho1
  SPOT peptide array binding signal intensity: 6
CaSla1-D1-D2
  SPOT peptide array binding signal intensity: 10
CaSla1-D3
  SPOT peptide array binding signal intensity: 2
ScAbp1
  SPOT peptide array binding signal intensity: 735
ScBbc1
  SPOT peptide array binding signal intensity: ≤ 0
ScBem1-D1
  SPOT peptide array binding signal intensity: 9
ScBzz1-D1
  SPOT peptide array binding signal intensity: ≤ 0
ScBzz1-D2
  SPOT peptide array binding signal intensity: 79
ScCyk3
  SPOT peptide array binding signal intensity: 1
ScFus1
  SPOT peptide array binding signal intensity: 31
ScHof1
  SPOT peptide array binding signal intensity: 1.75
ScHse1
  SPOT peptide array binding signal intensity: 38
ScLsb1
  SPOT peptide array binding signal intensity: ≤ 0
ScLsb2
  SPOT peptide array binding signal intensity: ≤ 0
ScLsb3
  SPOT peptide array binding signal intensity: 328
ScLsb4
  SPOT peptide array binding signal intensity: ≤ 0
ScMyo3
  SPOT peptide array binding signal intensity: ≤ 0
ScMyo5
  SPOT peptide array binding signal intensity: ≤ 0
ScNbp2
  SPOT peptide array binding signal intensity: 17
ScPex13
  SPOT peptide array binding signal intensity: ≤ 0
ScRvs167
  SPOT peptide array binding signal intensity: 1.17
ScSho1
  SPOT peptide array binding signal intensity: 334
ScSla1-D1-D2
  SPOT peptide array binding signal intensity: 9
ScSla1-D3
  SPOT peptide array binding signal intensity: 5
SpAbp1-D1
  SPOT peptide array binding signal intensity: 148
SpBbc1
  SPOT peptide array binding signal intensity: 3.75
SpBzz1-D1
  SPOT peptide array binding signal intensity: 26.5
SpBzz1-D2
  SPOT peptide array binding signal intensity: ≤ 0
SpCyk3
  SPOT peptide array binding signal intensity: ≤ 0
SpHof1
  SPOT peptide array binding signal intensity: 5.5
SpHof1-2
  SPOT peptide array binding signal intensity: 5.5
SpHof1-3
  SPOT peptide array binding signal intensity: 67.8
SpHse1
  SPOT peptide array binding signal intensity: 9.25
SpLsb1
  SPOT peptide array binding signal intensity: 70.5
SpLsb4
  SPOT peptide array binding signal intensity: ≤ 0
SpMyo1
  SPOT peptide array binding signal intensity: 2
SpNbp2
  SPOT peptide array binding signal intensity: 31
SpPex13
  SPOT peptide array binding signal intensity: 9
SpRvs167
  SPOT peptide array binding signal intensity: 2
SpSla1-D1-D2
  SPOT peptide array binding signal intensity: 1.5
SpSla1-D3
  SPOT peptide array binding signal intensity: ≤ 0

## VRVKKRPLIRPLNSS
AgAbp1
  SPOT peptide array binding signal intensity: 450
AgBbc1
  SPOT peptide array binding signal intensity: 184
AgBem1-D1
  SPOT peptide array binding signal intensity: 244
AgBzz1-D1
  SPOT peptide array binding signal intensity: 6.5
AgBzz1-D2
  SPOT peptide array binding signal intensity: 215
AgCyk3
  SPOT peptide array binding signal intensity: 6
AgFus1
  SPOT peptide array binding signal intensity: 223
AgHof1
  SPOT peptide array binding signal intensity: 48.5
AgHse1
  SPOT peptide array binding signal intensity: 646
AgLsb1
  SPOT peptide array binding signal intensity: 2.5
AgLsb4
  SPOT peptide array binding signal intensity: 81
AgMyo5
  SPOT peptide array binding signal intensity: 0.5
AgNbp2
  SPOT peptide array binding signal intensity: 220
AgRvs167
  SPOT peptide array binding signal intensity: 2.33
AgSho1
  SPOT peptide array binding signal intensity: 53
AgSla1-D1-D2
  SPOT peptide array binding signal intensity: 442
AgSla1-D3
  SPOT peptide array binding signal intensity: 12.8
CaAbp1-D1
  SPOT peptide array binding signal intensity: 1520
CaAbp1-D2
  SPOT peptide array binding signal intensity: 1190
CaBbc1
  SPOT peptide array binding signal intensity: 278
CaBem1-D1
  SPOT peptide array binding signal intensity: 378
CaBzz1-D1
  SPOT peptide array binding signal intensity: 153
CaBzz1-D2
  SPOT peptide array binding signal intensity: 101
CaCyk3
  SPOT peptide array binding signal intensity: 132
CaFus1
  SPOT peptide array binding signal intensity: 381
CaHof1
  SPOT peptide array binding signal intensity: 1
CaHse1
  SPOT peptide array binding signal intensity: 15
CaLsb1
  SPOT peptide array binding signal intensity: 2
CaLsb4
  SPOT peptide array binding signal intensity: 104
CaMyo5
  SPOT peptide array binding signal intensity: 1.5
CaNbp2
  SPOT peptide array binding signal intensity: 311
CaRvs167
  SPOT peptide array binding signal intensity: 8.5
CaRvs167-3
  SPOT peptide array binding signal intensity: 183
CaSho1
  SPOT peptide array binding signal intensity: 370
CaSla1-D1-D2
  SPOT peptide array binding signal intensity: 534
CaSla1-D3
  SPOT peptide array binding signal intensity: 0.25
ScAbp1
  SPOT peptide array binding signal intensity: 138
ScBbc1
  SPOT peptide array binding signal intensity: 82
ScBem1-D1
  SPOT peptide array binding signal intensity: 70
ScBzz1-D1
  SPOT peptide array binding signal intensity: 11.5
ScBzz1-D2
  SPOT peptide array binding signal intensity: 11
ScCyk3
  SPOT peptide array binding signal intensity: 91.5
ScFus1
  SPOT peptide array binding signal intensity: 156
ScHof1
  SPOT peptide array binding signal intensity: 0.75
ScHse1
  SPOT peptide array binding signal intensity: 1480
ScLsb1
  SPOT peptide array binding signal intensity: 57.8
ScLsb2
  SPOT peptide array binding signal intensity: 5.5
ScLsb3
  SPOT peptide array binding signal intensity: 312
ScLsb4
  SPOT peptide array binding signal intensity: 19
ScMyo3
  SPOT peptide array binding signal intensity: 3
ScMyo5
  SPOT peptide array binding signal intensity: 1.5
ScNbp2
  SPOT peptide array binding signal intensity: 312
ScPex13
  SPOT peptide array binding signal intensity: 0.25
ScRvs167
  SPOT peptide array binding signal intensity: 15.5
ScSho1
  SPOT peptide array binding signal intensity: 386
ScSla1-D1-D2
  SPOT peptide array binding signal intensity: 330
ScSla1-D3
  SPOT peptide array binding signal intensity: 16
SpAbp1-D1
  SPOT peptide array binding signal intensity: 388
SpBbc1
  SPOT peptide array binding signal intensity: 9.75
SpBzz1-D1
  SPOT peptide array binding signal intensity: 150
